Values without a mark were called inactive. Results filed as inconclusive are left out. Active and inactive are the calls of the source. Unless noted, calls follow the shape of the dose curve; as a rule, active = well fitted curve in the direction sought with a large enough effect; inconclusive = small, poorly fitted or top-dose-only effect, or another doubt; inactive = no such curve, though single readings can be large; an effect the other way counts as inactive or inconclusive.

In assay [1] the target is Cytochrome P450 3A4 (Homo sapiens) (UniProt P08684). In words: qHTS Assay for Activators of Cytochrome P450 3A4 (AID 885). Also: nearly all actives have a fitted effect of over 65% in size. The essentials: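 Luminescent readout of luciferin formed from 25 uM Luciferin-PPXE (KM level) by 20 nM CYP3A4 in 200 mM KPO4, with 60 min NADPH-driven reaction at room temperature after 10 min compound exposure. Ketoconazole (57 uM) defined 100% inhibition.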

In assay [2] the target is Alpha-galactosidase (Coffea arabica) (UniProt Q42656). In words: Counterscreen for Glucocerebrosidase Inhibitors: qHTS Assay for Coffee Bean alpha-Galactosidase at pH 4.5 (AID 957). Also: series mostly up to about 77 µM. The essentials:
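Quantitative HTS of compounds (0.7 nM to 77 uM) against coffee bean alpha-galactosidase at pH 4.5, measuring 4-methylumbelliferone fluorescence released from 80 uM substrate.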
A general note: The purpose of a counterscreen is to sort out artefacts and off-target activity.

A short description of assay [3]: MultiTox-Fluor Cytotoxicity Assay - LYMP1-002 - Dead Cells (AID 960). Also: potency is read from the fitted curve at half-maximal effect; nearly all actives have a fitted effect of over 60% in size. The essentials:
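Concentration-dependent increases in membrane-leaked protease activity are quantified in LYMP1-002 cells after 16 hr treatment; values are normalized against DMSO and tetraoctylammonium bromide (15 uM) controls and AC50 derived by Hill modeling.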

A short description of assay [4]: MultiTox-Fluor Cytotoxicity Assay - LYMP1-003 - Dead Cells (AID 961). Also: potency is read from the fitted curve at half-maximal effect; nearly all actives have a fitted effect of over 70% in size. A digest of the protocol:
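Dead-cell protease release, detected as bis-AAF-R110 fluorescence at 485/520 nm, was measured in LYMP1-003 cells after 16 h compound treatment at 37 C. AC50 values came from Hill-modeled qHTS curves normalized to DMSO (0%) and 15 uM tetraoctylammonium bromide (100%).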

The nature of assay [5]: Cell Viability - LYMP1-003 - Assay at 40 hr (AID 964). Also: potency is read from the fitted curve at half-maximal effect; nearly all actives have a fitted effect of over 60% in size. A digest of the protocol:
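Acute toxicity is scored as a concentration-dependent loss of intracellular ATP in LYMP1-003 cells (2500/well, complete medium) after 40 hr at 37 C, measured by CellTiter-Glo luminescence; AC50 values derive from standard Hill modelling.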

Assay [6] can be described thus: Cell Viability - LYMP1-002 - Assay at 40 hr (AID 994). Also: potency is read from the fitted curve at half-maximal effect; nearly all actives have a fitted effect of over 60% in size. A digest of the protocol:
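Concentration-dependent ATP loss after 40 hr treatment at 37 C defined toxicity; AC50 values were obtained by fitting the standard Hill equation.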

The target of assay [7] is Alpha-galactosidase (Coffea arabica) (UniProt Q42656). Nature of the assay: Counterscreen for Glucocerebrosidase Inhibitors: qHTS Assay for Coffee Bean alpha-Galactosidase at pH 5.9 (AID 998). The essentials:
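In 50 mM citric acid pH 5.9 with 0.005% Tween-20, coffee bean enzyme hydrolyses 80 uM 4-MU alpha-D-galactopyranoside over 20 min at RT. Activity is normalized to controls; AC50 comes from Hill-modelled concentration-response data.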

For assay [8], the target named is Endonuclease 4 (Escherichia coli (strain K12)) (UniProt P0A6C1). Nature of the assay: Counterscreen for APE1 Inhibitors: qHTS Validation Assay for Inhibitors of Endonuclease IV (AID 1708). The essentials:
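Measured as reaction progress, the fluorescence gain between first and third kinetic reads after adding 50 nM TAMRA/BHQ-2 THF duplex to 2 nM enzyme preincubated 15 min with compound; 2 mM MgCl2, pH 7.5.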

Assay [9] in a line: qHTS for differential inhibitors of proliferation of Plasmodium falciparum line W2 (AID 1883).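 Also: potency is read from the fitted curve at half-maximal effect; parasites grown with compound for 72 h before lysis and staining.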 As to conditions: Potency: Plasmodium falciparum W2 proliferation inhibition. For orientation: Quantitative high-throughput screening tests each substance at several concentrations.
Assay [10] can be described thus: Cytometry Cell-Based qHTS for Inhibitors of the mTORC1 Signaling Pathway in MEF cells (AID 2668). Also: potency is read from the fitted curve at half-maximal effect. A digest of the protocol: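 Phospho-rpS6 (Ser235/236) immunofluorescence over PI signal, scored as % positive cells using thresholds from 7.5 nM rapamycin and DMSO wells, after 24 h compound exposure of WT-Tsc2-rescued Tsc2-/-, p53-/- MEFs. PI cell count recorded for viability.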

Assay [11] can be described thus: Validation screen for inhibitors of Lassa infection (AID 463096; calls by dose curve).
For assay [12], the target named is Thioredoxin reductase 1, cytoplasmic (Rattus norvegicus) (UniProt O89049). Nature of the assay: qHTS Assay for Inhibitors of Mammalian Selenoprotein Thioredoxin Reductase 1 (TrxR1) (AID 488773). Also: potency is read from the fitted curve at half-maximal effect; nearly all actives have a fitted effect of over 40% in size. As to conditions: Potency: inhibition. The essentials: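 Inhibition is scored from the loss of NADPH fluorescence between first and last reads of an 8-min kinetic run. Selenite (400 uM) was the substrate, added after 15 min compound preincubation at room temperature.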

The target of assay [13] is Flap endonuclease 1 (Homo sapiens) (UniProt P39748). Nature of the assay: qHTS Validation Assay for the Inhibitors of Human Flap endonuclease 1 (FEN1) (AID 488816). Also: potency is read from the fitted curve at half-maximal effect. A digest of the protocol: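 Steps: add FEN1 (10 nM reagent) or buffer only; pin compounds; hold 15 min at room temperature; start with substrate, 50 nM final; read at 0 and 15 min; correct, normalize and fit a four-parameter Hill curve.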

For assay [14], the target named is M-phase phosphoprotein 8 (Homo sapiens) (UniProt Q99549). Nature of the assay: qHTS Validation Assay for Inhibitors for MPP8 Chromodomain Interactions with Methylated Histone Tails (AID 488949). Also: nearly all actives have a fitted effect of over 55% in size. Also: potency is read from the fitted curve at half-maximal effect. The essentials: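 AlphaScreen proximity signal from streptavidin donor and Ni-chelate acceptor beads (10 ug/mL each) reported binding of MPP8 to trimethyl-K9 H3(1-18) peptide, both at 50 nM. The complex formed 30 min before a 30 min compound exposure at room temperature, in PBS pH 7.4.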

Assay [15] can be described thus: Inducers of the Endoplasmic Reticulum Stress Response (ERSR) in human glioma: Validation (AID 504836). The essentials: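 Stably transfected U87-MG human glioma cells carrying a GRP78-based luminescent sensor were seeded at 1000 cells/well, pin-dosed with compounds and incubated 16 h. Luciferase reagent was then added, and end-point luminescence was read after 10 min at room temperature.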

The target in assay [16] is Glucocorticoid receptor (Homo sapiens) (UniProt P04150). In words: qHTS assay for small molecule antagonists of glucocorticoid receptor signaling (AID 588533; active = well fitted inhibition curve with a large enough effect in the signal ratio, with a control signal flat, not every such curve was filed as active; the % refers to the signal ratio;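 also: cells stimulated with 2 nM dexamethasone as agonist; potency is read from the fitted curve at half-maximal effect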). The essentials:
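Antagonist-mode qHTS: compound titrations added to GRE-bla HeLa cells, then dexamethasone 2 nM final; 18 h, 37 C. CCF4 FRET fluorescence normalized to dexamethasone and DMSO; IC50 from Hill fit.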

The target of assay [17] is Peroxisome proliferator-activated receptor delta (Homo sapiens) (UniProt Q03181). In words: qHTS assay for small molecule agonists of peroxisome proliferator-activated receptor delta signaling (AID 588534; calls by dose curve). The essentials:
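EC50 and efficacy values derive from Hill fits of a concentration series in a beta-lactamase reporter cell assay. Exposure is 18 hrs at 37 C, with CCF4 fluorescence as the readout.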

Assay [18] can be described thus: qHTS assay for small molecule agonists of the antioxidant response element (ARE) signaling pathway (AID 651741; active = well fitted activation curve with a large enough effect in the signal ratio; the % refers to the signal ratio; also: potency is read from the fitted curve at half-maximal effect). The essentials:
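Beta-lactamase reporter expression driven by the antioxidant response element in HepG2 cells was detected by fluorescence with LiveBLAzer B/G FRET substrate (2 h, room temperature) following 16 h compound treatment at 37 C.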

The target of assay [19] is Nuclear receptor ROR-gamma (Homo sapiens) (UniProt P51449). In words: qHTS assay for small molecule antagonists of the retinoid-related orphan receptor gamma (ROR-gamma) signaling pathway (AID 651802). Also: potency is read from the fitted curve at half-maximal effect; nearly all actives have a fitted effect of over 60% in size. The essentials: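 Doxycycline-induced reporter activity in engineered CHO cells (TET-inducible ROR, RORE-LUC) was measured by luminescence after 16hr compound exposure at 37C.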

Assay [20] in a line: qHTS for Activators of Parkin Expression: LOPAC Validation Assay (FLuc Reporter) (AID 720573). A digest of the protocol:
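FLuc signal from Parkin-promoter coincidence reporter neuronal cells, normalized to DMSO and positive control (100%). Cells (1,500/well) pre-incubated 24 h, then exposed to LOPAC compounds in 7-point dose response for 24 h at 37 C, 5% CO2.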

Assay [21] is described as follows: qHTS for Inhibitors of the Functional Ribonucleoprotein Complex (vRNP) of Lassa (LASV) Arenavirus: LASV Primary Screen - GLuc reporter signal (AID 1347082; calls by dose curve; tested in HEK293 reporter line).
The nature of assay [22]: qHTS for Inhibitors of the Functional Ribonucleoprotein Complex (vRNP) of Lassa (LASV) Arenavirus: Viability assay - alamar blue signal for LASV Primary Screen (AID 1347083; calls by dose curve; tested in HEK293 reporter line; also: series mostly up to about 57 µM; nearly all actives have a fitted effect of over 80% in size).
Assay [23] is described as follows: qHTS for Inhibitors of the Functional Ribonucleoprotein Complex (vRNP) of Lymphocytic Choriomeningitis Arenaviruses (LCMV): Viability assay - alamar blue signal for LCMV Primary Screen (AID 1347085; calls by dose curve; tested in HEK293 reporter line; also: series mostly up to about 57 µM; nearly all actives have a fitted effect of over 80% in size).
Assay [24] has as its target Nucleoprotein (Lymphocytic choriomeningitis virus (strain Armstrong)) (UniProt P09992). In words: qHTS for Inhibitors of the Functional Ribonucleoprotein Complex (vRNP) of Lymphocytic Choriomeningitis Arenaviruses (LCMV): LCMV Primary Screen - GLuc reporter signal (AID 1347086; calls by dose curve; also: series mostly up to about 57 µM; nearly all actives have a fitted effect of over 70% in size).
Assay [25] can be described thus: qHTS for differential inhibitors of proliferation of Plasmodium falciparum line 7G8 (AID 1815).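 Also: potency is read from the fitted curve at half-maximal effect; parasite growth measured after three days of incubation.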
Assay [26] is described as follows: qHTS for differential inhibitors of proliferation of Plasmodium falciparum line GB4 (AID 1816).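 Also: potency is read from the fitted curve at half-maximal effect; parasite growth measured after 72 h incubation.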 As to conditions: Potency: Plasmodium falciparum GB4 proliferation inhibition.
Assay [27] is described as follows: qHTS for differential inhibitors of proliferation of Plasmodium falciparum line Dd2 (AID 1882). Also: potency is read from the fitted curve at half-maximal effect; nearly all actives have a fitted effect of over 65% in size. As to conditions: Potency: Plasmodium falciparum Dd2 proliferation inhibition. The essentials: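 RBC culture, 0.3% parasitemia / 2.5% Hct final; cpd added by pin tool in DMSO; 72 h, 37 C, 5% CO2; lysis buffer + SYBR Green I, o/n RT dark; FI 485/535; norm. to artemisinin 0.29 uM and DMSO.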

Assay [28] concerns the target Voltage-gated inwardly rectifying potassium channel KCNH2 (Homo sapiens) (UniProt Q12809). In words: qHTS Assay for Small Molecule Inhibitors of the Human hERG Channel Activity (AID 588834).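 Also: potency is read from the fitted curve at half-maximal effect; lower thallium flux fluorescence means stronger hERG block; nearly all actives have a fitted effect of over 50% in size.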 A digest of the protocol: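 hERG block measured as reduced thallium-dye (FluxOR) fluorescence after stimulation buffer addition, read over 2 min. Cells were hERG-BacMam-transduced U2OS exposed to compound ~10 min […]; concentration-response fitted with Hill equation for AC50.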

Assay [29] concerns the target Arylsulfatase A (Homo sapiens) (UniProt P15289). Nature of the assay: qHTS screen for enhancers of Arylsulfatase A (ASA1): LOPAC Validation Assay (AID 720538). The essentials:
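Enhancer assay in patient-derived MLD fibroblasts carrying ASA-I179S: 48 h compound exposure at 37 C, then 14 h room-temperature pNCS turnover (0.5 mM final) in lysis buffer. Read by fluorescence at 525/598 nm after NaOH stop.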

Chain of M-phase phosphoprotein 8 (Homo sapiens) (Q99549 whole entry, looked up): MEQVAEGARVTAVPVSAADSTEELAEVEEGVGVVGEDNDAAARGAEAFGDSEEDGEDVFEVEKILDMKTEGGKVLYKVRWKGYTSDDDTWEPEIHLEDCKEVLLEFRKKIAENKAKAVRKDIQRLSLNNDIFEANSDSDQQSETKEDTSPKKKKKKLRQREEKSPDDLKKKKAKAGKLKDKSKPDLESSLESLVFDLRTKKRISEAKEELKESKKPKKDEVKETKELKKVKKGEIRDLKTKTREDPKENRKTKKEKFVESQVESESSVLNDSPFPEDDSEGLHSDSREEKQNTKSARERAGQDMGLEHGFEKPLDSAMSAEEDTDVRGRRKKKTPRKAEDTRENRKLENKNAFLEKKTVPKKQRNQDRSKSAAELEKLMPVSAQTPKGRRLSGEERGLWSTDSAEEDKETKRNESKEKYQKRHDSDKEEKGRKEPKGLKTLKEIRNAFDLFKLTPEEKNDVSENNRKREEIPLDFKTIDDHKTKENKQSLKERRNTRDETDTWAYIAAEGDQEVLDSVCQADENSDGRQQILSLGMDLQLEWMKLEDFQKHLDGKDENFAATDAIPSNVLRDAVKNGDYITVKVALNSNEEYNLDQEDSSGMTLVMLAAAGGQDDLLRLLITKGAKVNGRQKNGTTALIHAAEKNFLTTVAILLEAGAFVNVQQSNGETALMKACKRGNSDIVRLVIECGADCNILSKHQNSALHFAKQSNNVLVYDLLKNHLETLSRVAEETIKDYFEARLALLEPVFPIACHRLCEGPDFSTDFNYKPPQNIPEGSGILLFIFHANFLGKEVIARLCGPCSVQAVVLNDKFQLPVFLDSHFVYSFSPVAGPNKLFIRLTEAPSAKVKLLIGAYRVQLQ
Chain of Nucleoprotein (Lymphocytic choriomeningitis virus (strain Armstrong)) (P09992 whole entry, looked up): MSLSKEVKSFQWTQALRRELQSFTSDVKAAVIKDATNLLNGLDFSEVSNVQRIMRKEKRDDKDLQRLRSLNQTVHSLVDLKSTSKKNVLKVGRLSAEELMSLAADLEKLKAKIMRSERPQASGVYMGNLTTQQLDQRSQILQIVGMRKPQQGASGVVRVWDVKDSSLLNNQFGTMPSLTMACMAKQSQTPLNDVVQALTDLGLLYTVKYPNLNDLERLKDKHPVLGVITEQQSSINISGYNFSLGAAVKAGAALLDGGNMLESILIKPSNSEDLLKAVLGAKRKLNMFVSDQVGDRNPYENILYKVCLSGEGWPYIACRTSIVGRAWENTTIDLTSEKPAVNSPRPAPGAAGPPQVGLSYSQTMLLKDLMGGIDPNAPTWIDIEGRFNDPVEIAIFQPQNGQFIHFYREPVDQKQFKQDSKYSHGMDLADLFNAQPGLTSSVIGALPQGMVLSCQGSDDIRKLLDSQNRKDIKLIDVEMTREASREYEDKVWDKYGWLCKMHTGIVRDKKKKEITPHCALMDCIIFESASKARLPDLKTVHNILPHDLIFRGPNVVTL
Chain of Alpha-galactosidase (Coffea arabica) (Q42656 whole entry, looked up): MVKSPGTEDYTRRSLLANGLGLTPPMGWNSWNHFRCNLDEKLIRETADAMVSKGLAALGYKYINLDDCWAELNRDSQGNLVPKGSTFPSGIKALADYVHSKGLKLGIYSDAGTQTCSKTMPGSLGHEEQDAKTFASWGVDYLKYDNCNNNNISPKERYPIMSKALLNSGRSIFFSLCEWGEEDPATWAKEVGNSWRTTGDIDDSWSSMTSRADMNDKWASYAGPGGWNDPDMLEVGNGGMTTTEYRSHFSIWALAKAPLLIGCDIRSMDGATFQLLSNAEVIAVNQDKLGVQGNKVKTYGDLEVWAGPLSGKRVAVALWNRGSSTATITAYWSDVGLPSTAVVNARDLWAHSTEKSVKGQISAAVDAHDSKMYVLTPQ
Chain of Flap endonuclease 1 (Homo sapiens) (P39748 whole entry, looked up): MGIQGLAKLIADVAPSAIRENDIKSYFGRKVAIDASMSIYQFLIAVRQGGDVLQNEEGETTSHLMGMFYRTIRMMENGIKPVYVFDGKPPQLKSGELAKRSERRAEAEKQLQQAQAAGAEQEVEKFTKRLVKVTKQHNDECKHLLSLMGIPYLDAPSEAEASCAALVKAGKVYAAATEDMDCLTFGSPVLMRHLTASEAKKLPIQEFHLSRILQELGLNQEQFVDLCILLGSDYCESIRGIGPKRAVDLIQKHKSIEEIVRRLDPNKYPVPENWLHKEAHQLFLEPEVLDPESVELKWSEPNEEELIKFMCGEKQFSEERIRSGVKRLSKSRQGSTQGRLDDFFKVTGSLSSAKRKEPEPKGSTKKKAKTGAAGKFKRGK
Chain of Voltage-gated inwardly rectifying potassium channel KCNH2 (Homo sapiens) (Q12809 whole entry, looked up): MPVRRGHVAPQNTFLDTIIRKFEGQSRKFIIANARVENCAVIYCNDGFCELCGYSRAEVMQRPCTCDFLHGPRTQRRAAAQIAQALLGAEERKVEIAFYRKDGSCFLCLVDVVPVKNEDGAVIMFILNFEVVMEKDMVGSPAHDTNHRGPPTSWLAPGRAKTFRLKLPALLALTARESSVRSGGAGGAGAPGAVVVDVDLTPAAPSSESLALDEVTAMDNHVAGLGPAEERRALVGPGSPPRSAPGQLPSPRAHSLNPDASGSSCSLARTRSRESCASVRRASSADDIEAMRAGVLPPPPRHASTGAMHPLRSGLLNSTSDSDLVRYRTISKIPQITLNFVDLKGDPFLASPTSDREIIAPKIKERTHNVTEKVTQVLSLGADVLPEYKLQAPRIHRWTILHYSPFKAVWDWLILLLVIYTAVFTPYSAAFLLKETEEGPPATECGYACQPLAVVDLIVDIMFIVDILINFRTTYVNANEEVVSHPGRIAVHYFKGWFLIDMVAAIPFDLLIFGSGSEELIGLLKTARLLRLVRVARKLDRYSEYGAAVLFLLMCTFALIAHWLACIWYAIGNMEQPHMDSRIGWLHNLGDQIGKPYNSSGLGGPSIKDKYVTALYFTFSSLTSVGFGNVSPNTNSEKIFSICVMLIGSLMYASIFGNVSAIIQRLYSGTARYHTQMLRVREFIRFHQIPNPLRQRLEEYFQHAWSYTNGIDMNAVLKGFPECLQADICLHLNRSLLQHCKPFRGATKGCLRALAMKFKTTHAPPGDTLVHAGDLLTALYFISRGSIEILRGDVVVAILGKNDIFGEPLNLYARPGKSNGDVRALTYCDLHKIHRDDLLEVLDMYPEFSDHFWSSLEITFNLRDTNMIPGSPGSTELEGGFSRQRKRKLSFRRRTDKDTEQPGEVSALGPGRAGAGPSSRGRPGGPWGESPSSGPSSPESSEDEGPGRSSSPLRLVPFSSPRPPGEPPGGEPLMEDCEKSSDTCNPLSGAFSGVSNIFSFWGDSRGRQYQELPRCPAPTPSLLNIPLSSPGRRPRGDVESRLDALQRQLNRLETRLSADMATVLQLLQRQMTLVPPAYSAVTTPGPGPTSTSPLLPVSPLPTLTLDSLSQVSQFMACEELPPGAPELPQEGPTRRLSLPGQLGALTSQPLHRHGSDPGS
Chain of Peroxisome proliferator-activated receptor delta (Homo sapiens) (Q03181 whole entry, looked up): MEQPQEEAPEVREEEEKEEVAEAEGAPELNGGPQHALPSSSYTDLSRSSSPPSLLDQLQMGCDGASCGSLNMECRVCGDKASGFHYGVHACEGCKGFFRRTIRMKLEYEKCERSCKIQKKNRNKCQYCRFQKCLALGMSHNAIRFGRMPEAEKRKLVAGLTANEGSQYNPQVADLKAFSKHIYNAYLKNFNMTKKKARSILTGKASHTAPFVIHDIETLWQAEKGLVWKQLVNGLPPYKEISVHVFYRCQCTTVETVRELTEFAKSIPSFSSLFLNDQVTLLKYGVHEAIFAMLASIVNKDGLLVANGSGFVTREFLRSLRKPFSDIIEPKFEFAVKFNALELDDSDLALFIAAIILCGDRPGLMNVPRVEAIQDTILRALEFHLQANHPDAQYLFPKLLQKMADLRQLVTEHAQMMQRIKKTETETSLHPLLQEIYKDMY
Chain of Cytochrome P450 3A4 (Homo sapiens) (P08684 whole entry, looked up): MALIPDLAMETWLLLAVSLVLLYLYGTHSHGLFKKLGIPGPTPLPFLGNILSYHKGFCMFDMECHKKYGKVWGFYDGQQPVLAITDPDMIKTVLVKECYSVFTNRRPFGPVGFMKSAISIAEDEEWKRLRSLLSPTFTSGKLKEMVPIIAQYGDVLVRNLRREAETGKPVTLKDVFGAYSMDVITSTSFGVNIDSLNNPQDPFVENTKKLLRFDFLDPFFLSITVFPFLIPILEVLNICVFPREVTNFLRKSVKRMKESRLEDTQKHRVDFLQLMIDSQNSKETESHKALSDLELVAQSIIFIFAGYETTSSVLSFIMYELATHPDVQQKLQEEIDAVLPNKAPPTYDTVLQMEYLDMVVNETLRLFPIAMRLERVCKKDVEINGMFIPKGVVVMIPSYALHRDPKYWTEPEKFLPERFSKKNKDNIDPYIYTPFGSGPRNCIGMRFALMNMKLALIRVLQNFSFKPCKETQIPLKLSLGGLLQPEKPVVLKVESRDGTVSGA
Chain of Nuclear receptor ROR-gamma (Homo sapiens) (P51449 whole entry, looked up): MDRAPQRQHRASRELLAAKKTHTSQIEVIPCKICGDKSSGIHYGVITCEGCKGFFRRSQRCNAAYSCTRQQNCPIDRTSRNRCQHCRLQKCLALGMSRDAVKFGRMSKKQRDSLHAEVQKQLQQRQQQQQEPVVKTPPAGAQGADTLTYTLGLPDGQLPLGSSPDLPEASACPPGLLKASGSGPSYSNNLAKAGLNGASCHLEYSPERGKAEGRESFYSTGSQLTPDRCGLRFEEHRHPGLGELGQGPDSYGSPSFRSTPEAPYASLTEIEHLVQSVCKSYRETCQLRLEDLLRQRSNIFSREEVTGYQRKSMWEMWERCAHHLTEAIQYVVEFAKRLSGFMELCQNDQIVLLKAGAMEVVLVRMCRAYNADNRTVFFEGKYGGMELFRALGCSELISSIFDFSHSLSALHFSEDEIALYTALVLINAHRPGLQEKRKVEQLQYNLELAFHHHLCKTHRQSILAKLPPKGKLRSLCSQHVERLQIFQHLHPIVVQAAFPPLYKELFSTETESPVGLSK

On to `Oc1ccccc1O`, for which the Potency entry in [1], in assay [11], in assay [17], in [21], in [22] and in assay [23] was “inactive” in each case. For the same compound, the Potency entry in [24] is “inactive”. The result in assay [2], in [7], in [8], in [15] and in [20] was inactive. Moreover, the Potency in assay [3] is 20 µM (active); in [4] it was 12.6 µM (active); in assay [5], 7.94 µM (active); in assay [6] it was 15.8 µM (active); in assay [9], 10 µM (active); in [10], 10.4 µM (active). The Potency in assay [12] was 11.9 µM (active); in assay [13], 5.97 µM (active); in assay [14], 79.4 µM (active); in assay [16] it was 35.5 µM (active); in [18] it was 29.8 µM (active); in assay [19] it was 5.96 µM (active).
For the compound `CN1[C@@H](CC(=O)c2ccccc2)CCC[C@H]1C[C@H](O)c1ccccc1`, the Potency in [25] was 6.31 µM (active); in assay [26], 10 µM (active); in [27], 8.91 µM (active); in assay [9], 3.98 µM (active); in assay [28], 4.47 µM (active). The Potency entry in [11], in assay [13], in assay [14], in assay [29], in [21] and in [22] was “inactive” in each case. Moreover, the Potency result in assay [23] and in assay [24] was “inactive” in each case. The compound was classed as inactive in assay [15].
